High-throughput results from PubChem.
AmpC no deterg: AmpC beta-lactamase inhibition without detergent; P00811; AmpC nitrocefin hydrolysis, absorbance 480 nm, 0.0001% Triton; Potency, µM (titrated, usually from 57.1 µM), most hits filed as inhibitors; hit rate 0.52% among 330,000; also: nearly all actives have a fitted effect of over 20% in size
Target sequence (P00811 whole entry, looked up): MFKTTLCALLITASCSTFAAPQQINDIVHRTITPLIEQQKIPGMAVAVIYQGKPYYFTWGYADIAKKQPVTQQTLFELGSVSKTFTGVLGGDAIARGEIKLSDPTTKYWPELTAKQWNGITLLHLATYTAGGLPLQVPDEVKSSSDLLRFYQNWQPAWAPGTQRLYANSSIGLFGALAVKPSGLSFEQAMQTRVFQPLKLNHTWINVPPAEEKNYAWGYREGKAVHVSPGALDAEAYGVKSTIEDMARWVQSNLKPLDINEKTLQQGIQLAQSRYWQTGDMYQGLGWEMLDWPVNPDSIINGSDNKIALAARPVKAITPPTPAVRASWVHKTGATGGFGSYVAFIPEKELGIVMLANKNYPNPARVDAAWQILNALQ
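AmpC (5.3 nM in the dispensed reagent) in 20 mM phosphate pH 7.0 with 0.01% (detergent screen) or 0.0001% Triton X-100 was preincubated with compounds for 15 min at room temperature. Nitrocefin was then added from an 800 uM solution, and hydrolysis was followed at 480 nm.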
FMDV antiviral: foot and mouth disease virus antiviral activity; Potency, µM (series often up to 57.9 µM), usual class: inhibitors; FMDV antiviral cell-based qHTS; AID 1159524; hit rate 1.2% among 410,000; calls by dose curve; tested in HEK293T cells; also: read-out not given here; nearly all actives have a fitted effect of over 45% in size
AMA1 RON2 block: inhibitors of Plasmodium falciparum AMA1-RON2 interaction; Potency, µM (doses to about 58.2 µM), hits mostly inhibitors; AlphaScreen AMA1-biotinylated RON2 peptide binding; AID 720542; hit rate 0.2% among 360,000; also: nearly all actives have a fitted effect of over 45% in size
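AMA1 (3D7) with his tag at 25 nM final met compounds first, then biotinylated RON2 peptide at 25 nM; detection used donor plus acceptor beads, 10 µg/mL apiece, read by AlphaScreen after 30 min at room temperature.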
Sm TGR block: S. mansoni TGR enzyme inhibition. AID 485364. Potency, µM (series often up to 114 µM), actives largely listed as inhibitors. hit rate 3% among 360,000. Q962Y6. purified TGR, DTNB reduction, TNB absorbance 405 nm; also: nearly all actives have a fitted effect of over 60% in size
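First, TGR (20 nM dispensed) and NADPH were mixed with compound. Second, a 15 min room-temperature incubation followed. Third, further NADPH and then DTNB were added to start the reaction. Finally, TNB absorbance was monitored kinetically.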
AmpC inh detg: blocks E. coli AmpC beta-lactamase in detergent assay | Potency, µM (titrated, usually from 114 µM), hits mostly inhibitors | AmpC hydrolysis of nitrocefin, absorbance 480 nm, 0.01% Triton | hit rate 0.041% among 370,000; also: nearly all actives have a fitted effect of over 25% in size
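AmpC (5.3 nM in the dispensed reagent) in 20 mM phosphate pH 7.0 with 0.01% (detergent screen) or 0.0001% Triton X-100 was preincubated with compounds for 15 min at room temperature. Nitrocefin was then added from an 800 uM solution, and hydrolysis was followed at 480 nm.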
Hits are given with their value; n = inactive; u = inconclusive; x = not tested or not shown; ! = not confirmed by another sample; [ ] = remark or other dose. An excerpt weighted towards active compounds, which were near 4.1% of everything screened. Unless noted, calls follow the shape of the dose curve; as a rule, active = well fitted curve in the direction sought with a large enough effect; inconclusive = small, poorly fitted or top-dose-only effect, or another doubt; inactive = no such curve, though single readings can be large; an effect the other way counts as inactive or inconclusive.

SMILES | AmpC no deterg | FMDV antiviral | AMA1 RON2 block | Sm TGR block | AmpC inh detg
Cc1ccc(Sc2ncnc3onc(C)c23)cc1 | n | 18µM | n | n | n
COC(=O)c1ccccc1S(=O)(=O)N(Cc1ccco1)Cc1cc2cc(OC)ccc2[nH]c1=O | n | n | n | 7.1µM | n
CO[C@H]1[C@H](NC(=O)c2ccco2)c2ccccc2C12CCN(Cc1ccc3cccc(F)c3n1)CC2 | x | n | x | x | x
Cc1ccc(-n2c(-c3ccc(Br)cc3)c[n+]3c2CCc2ccc4cccnc4c2-3)cc1 | n | 1.1µM | n | n | n
Oc1cccc(/C=N/c2c(-c3ccco3)nc3ccccn23)c1 | n | x | n | 35.5µM | n
CC(=O)Nc1ccc(N2C(=O)CC(Sc3nc4ccccc4s3)C2=O)cc1 (centres undefined) | n | n | n | x | n
c1ccc(Cc2noc(CN3CCN(C4CCc5ccccc5C4)CC3)n2)cc1 (centres undefined) | n | u | n | x | n
CCN=c1scc(-c2ccc(F)cc2)n1/N=C/c1ccccn1 | n | n | n | n | n
CC1(C)Cc2nc3sc4c(=O)n(CC(=O)NCc5ccco5)cnc4c3cc2CO1 | n | n | n | 35.5µM | u
CCOC(=O)C(C(=O)OCC)C(c1ccccc1)N1CCN(c2ccccc2)CC1 (centres undefined) | x | n | n | x | x
Cc1c(C#N)c(NC(=O)CCl)n(Cc2ccc(F)cc2)c1C | n | 13µM | n | 4.5µM | n
Cc1cc(C)c2[nH]c(=O)c(CN(Cc3ccco3)C(=O)C3CCCO3)cc2c1 (centres undefined) | n | n | n | 25µM | n
Cc1ccc(NC(=O)c2ccccc2)cc1-n1cnnn1 | n | n | n | 20µM | u
O=C(O)c1ccccc1-c1c2cc(I)c(=O)c(I)c-2oc2c(I)c(O)c(I)cc12 | x | u | 7.94µM | x | x
COc1ccc(CN2CCN(CCCc3ccccc3)C(CCO)C2)c(OC)c1 (centres undefined) | n | n | n | n | n
CNc1c([N+](=O)[O-])ncn1C | n | n | n | n | n
O=C(C[N+]12CC[N+](CC(=O)c3ccc(F)cc3)(CC1)CC2)c1ccc(F)cc1 | n | n | n | n | n
C=CC(O)(C#CCN(CC)CC)c1ccccc1 (centres undefined) | n | n | n | 44.7µM | n
CCn1cc2nc(SCC(=O)Nc3ccccc3F)n(Cc3ccc(C)cc3)c(=O)c2n1 | x | n | x | n | n
CSc1nnc(N2C(=O)C(O)=C(C(=O)c3ccco3)C2c2cccc(Cl)c2)s1 (centres undefined) | n | n | n | 8.91µM | n
CCOCCCNC(=S)Nc1ccc2nc(N3CCCC3)cc(C)c2c1 | n | n | n | 50.1µM | n
O=C(c1ccc(Br)cc1)N(Cc1ccco1)c1ccccn1 | x | n | x | n | n
CCCCOc1cccc(C(=O)Nc2ccc3oc(-c4cccnc4)nc3c2)c1 | x | 16µM | x | n | n
Clc1ccc(-c2cc3ncc4c(n3n2)-c2ccccc2OC4)cc1 | x | n | x | n | n
CC(C)CC(=O)Nc1nc(-c2ccc(S(=O)(=O)N3CCOCC3)cc2)cs1 | n | 22µM | n | n | n
SMILES | AmpC no deterg | FMDV antiviral | AMA1 RON2 block | Sm TGR block | AmpC inh detg
O=C(/C=C/c1ccc(F)cc1)NCC1Cc2cccc(-c3ncccn3)c2O1 (centres undefined) | x | n | x | x | x
CCN(CC)S(=O)(=O)c1cccc(C(=O)Nc2cc(C)cc(C)c2)c1 | n | n | n | n | n
CCn1c(=O)cc(OCC(=O)N(C)c2ccc(OC)cc2)c2ccccc21 | x | n | x | n | n
COc1cccc(C(=O)N(Cc2sccc2C)C2CCS(=O)(=O)C2)c1 (centres undefined) | x | n | x | n | n
CCc1c(C)nc2[nH]nc(-c3ccccc3C)n2c1=O | 0.282µM | n | n | n | n
O=C(NCc1ccccc1)c1ccc(Cn2c(=O)c3cccn3c3cccnc32)cc1 | x | n | x | n | n
COc1ccc(C2CC(=O)c3c(C)nc(N4CCN(Cc5ccccc5)CC4)nc3C2)cc1OC (centres undefined) | n | 11µM | n | n | n
Cc1cc(C)c(NC(=O)CSc2nnc(-c3ccccn3)n2N)c(Cl)c1 | n | n | 18µM | n | n
O=c1c2ccccc2cnn1CCOc1ccccc1 | n | 10µM | n | n | n
O=C(O)CCCC(=O)Nc1nc2n(n1)C(c1ccc(F)cc1)CC(c1ccc(Cl)cc1)N2 (centres undefined) | n | n | n | n | n
COC(=O)[C@@H]1CCCN1Cc1ccc2c(c1)CN(Cc1ccccc1F)CCO2 | x | n | x | x | x
COc1cc(NC(=S)NC2CC2)c(OC)cc1Cl | n | n | n | 39.8µM | n
CCOc1ccccc1N1CSC2=C(C#N)C(c3c(OC)ccc4ccccc34)CC(=O)N2C1 (centres undefined) | n | n | n | 12.6µM | n
COc1cccc2c1ncc1c(-c3ccc(C)cc3)nn(-c3ccc(F)cc3)c12 | x | n | x | n | n
O=C(Nc1ccc2oc(Cc3ccc(Cl)cc3)nc2c1)c1cccnc1 | n | x | n | n | n
COc1ccc(C(=O)n2nc(-c3ccco3)nc2NCc2cccs2)cc1 | x | n | x | 11µM | n
CCOC(=O)C1Nc2ccc(C(=O)O)cc2C2C=CCC12 (centres undefined) | n | n | u | u | u
CSc1ncc(C(=O)NCc2ccc(C)cc2)c(C)n1 | x | n | x | n | n
O=C(C[n+]1ccccc1)Nc1c(Cl)cc(Cl)cc1Cl | n | n | n | 8.91µM | n
Cc1ccc(-c2nc3ncccn3c2Nc2ccc3c(c2)OCCO3)o1 | n | n | n | 50.1µM | n
CCOc1ccccc1NC(=O)Cn1c(=O)n(-c2ccc(C)c(C)c2)c(=O)c2c(C)c(C(=O)N(C)C)sc21 | x | n | x | n | n
O=C(/C=C/c1c(Cl)cccc1Cl)n1cccn1 | n | n | n | 17.8µM | n
COc1ccc(C(=O)Nn2c(SCC(=O)N3CCC(C)CC3)nc3ccccc3c2=O)cc1 | n | 11.2µM | n | n | n
CCC(Cn1nnc2ccccc2c1=O)NC(=O)Nc1cc(OC)cc(OC)c1 (centres undefined) | x | n | x | n | n
CC(C)NC(=O)CCCN1C(=O)c2ccccc2Sc2ncccc21 | n | n | n | 79µM | n
CC1CC(C)CN(c2oc(-c3ccccc3F)nc2C#N)C1 (centres undefined) | n | n | n | n | n
COC(=O)CC(NC1CCN(c2nc(C)c3cc4c(cc3n2)CCC4)CC1)C(=O)OC (centres undefined) | x | n | x | x | x
COc1ccc(C(=O)N(c2ccc(C)cc2)S(=O)(=O)c2ccc(C)cc2)cc1 | x | n | x | n | n
